molecular target: NADPH oxidase 2 (Homo sapiens) (UniProt P04839); test: NOX2-dependent H2O2 signal modulators, primary screen, NOX inhibitor project, cell-based, HEK293-NOX2, PMA-stimulated, Amplex Red fluorescence (AID 1159); conditions: 45 min, higher = more signal, called active from +8 up or from −8 down; further: test concentration not given here
Sequence (P04839 whole entry, looked up): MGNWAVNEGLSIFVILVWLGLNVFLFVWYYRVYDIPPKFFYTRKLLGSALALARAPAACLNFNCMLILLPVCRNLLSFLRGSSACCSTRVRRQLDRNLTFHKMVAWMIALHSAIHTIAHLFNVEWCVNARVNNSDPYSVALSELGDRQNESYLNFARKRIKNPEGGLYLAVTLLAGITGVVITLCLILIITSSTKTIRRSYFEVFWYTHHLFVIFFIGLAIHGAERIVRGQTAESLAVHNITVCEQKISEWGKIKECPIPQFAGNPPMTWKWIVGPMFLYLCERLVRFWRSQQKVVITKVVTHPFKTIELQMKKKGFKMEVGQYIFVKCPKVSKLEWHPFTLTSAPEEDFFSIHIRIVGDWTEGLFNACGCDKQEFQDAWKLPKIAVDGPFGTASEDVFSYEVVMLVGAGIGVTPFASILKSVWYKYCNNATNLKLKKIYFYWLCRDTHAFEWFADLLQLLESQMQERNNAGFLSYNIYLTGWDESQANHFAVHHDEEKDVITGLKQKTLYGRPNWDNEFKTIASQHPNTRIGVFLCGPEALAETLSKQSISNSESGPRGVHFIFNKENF

z-score, inactive:
CCOC(=O)[C@H](CC(C)C)NC(=O)CCC1CC(OC(=O)NCc2cccc3ccccc23)CC2(CCCC(COC(=O)NCCC(C)C)O2)O1 (some centres not stated) 0.902, CCOC(=O)[C@H](CC(C)C)NC(=O)CCC1CC(OC(=O)NCc2cccc3ccccc23)CC2(CCCC(COC(=O)NCC3CCCCC3)O2)O1 (some centres not stated) -2.61, CCC=CCCC(OC(=O)c1ccc(Br)cc1)C1=CCCCC1=O (configuration not stated) -0.126, Cc1cc2c(nc1C)CCCCN2CC(C)ON=C[C@@H](C)[C@H](OCc1ccccc1)C(C)C (some centres not stated) -0.892, CCOC(=O)[C@H](Cc1ccccc1)NC(=O)CCC1CC(OC(=O)NCc2cccc3ccccc23)CC2(CCCC(COC(=O)NCCC(C)C)O2)O1 (some centres not stated) 1.59, Cc1ccc(S(=O)(=O)n2c3ccccc3c3nnc(C(=O)c4ccccc4)nc32)cc1 -0.0413, COC(=O)NCC=Cc1nc(CCCO)co1 -0.745, Cc1ccc(S(=O)(=O)N[C@H]2COC(=O)CC=C[C@H](C)[C@@H](NS(=O)(=O)c3ccc(C)cc3)COC(=O)CC=C[C@@H]2C)cc1 0.152, O=C1[C@H]2[C@H]3[C@H](O)[C@H](O)CC(=NOCc4ccccc4)[C@@H]3CC[C@H]2C(=O)N1C[C@@H]1CCCO1 0.434, CCCCC#C[C@@H]1C=C[C@H](OC(C)=O)[C@@H](COC(C)=O)O1 -2.78, Cc1cc2c(nc1C)CCCN2CC(O)CN1CCCc2nc(C)c(C)cc21 0.803, C#CCCCON=C1C[C@@H](O)[C@@H](O)[C@@H]2[C@@H]3C(=O)N(CC)C(=O)[C@@H]3CC[C@@H]12 0.275, CCOC(=O)CCN1C(=O)[C@H]2[C@H]3[C@H](O)[C@H](O)CC(=NNC(=O)OCc4ccccc4)[C@@H]3CC[C@H]2C1=O -4.57, CC(C)(C)N1C(=O)[C@H]2[C@H]3[C@H](O)[C@H](O)CC(=NOCc4ccccc4)[C@H]3CC[C@H]2C1=O -0.147, C[C@H]1COC(=O)[C@@H]2CCCN2C(=O)[C@@H](C)COC(=O)[C@H](Cc2ccccc2)NC1=O -0.45, O=C1[C@H]2[C@H]3[C@H](O)[C@H](O)CC(=NO[C@@H]4O[C@H](CO)[C@@H](O)[C@H](O)[C@H]4O)[C@H]3CC[C@H]2C(=O)N1c1cccc(Oc2ccccc2)c1 0.7, CC(C)=CCCC(C)=CCON=C1C[C@@H](O)[C@@H](O)[C@@H]2[C@@H]3C(=O)N(Cc4ccccc4)C(=O)[C@@H]3CC[C@H]12 1.51, CC(C)(C)N1C(=O)[C@H]2[C@H]3[C@H](O)[C@H](O)CC(=O)[C@H]3CC[C@H]2C1=O 1.22, COc1ccc(O[C@H]2C=C[C@@H](c3ccccc3)O[C@@H]2COC(=O)CCC(C)=NO[C@@H]2O[C@H](COC(C)=O)[C@@H](OC(C)=O)[C@H](OC(C)=O)[C@H]2OC(C)=O)cc1 1.08, COc1ccc(COC(=O)NN=C2C[C@@H](O)[C@@H](O)[C@@H]3[C@@H]4C(=O)N(Cc5ccccc5)C(=O)[C@@H]4CC[C@H]23)cc1 1.43, COc1cc(O)c(C(=O)C=Cc2ccc3c(c2)OCO3)c(OC)c1 0.0679, C#CCCCON=C1C[C@@H](O)[C@@H](O)[C@@H]2[C@@H]3C(=O)N(C(C)(C)C)C(=O)[C@@H]3CC[C@H]12 -0.722, O=C(NN=C1C[C@@H](O)[C@@H](O)[C@@H]2[C@@H]3C(=O)N(C[C@@H]4CCCO4)C(=O)[C@@H]3CC[C@H]12)OCc1ccccc1 -0.92, COc1cccc([C@H]2Oc3ccc(OC)cc3C(=NO[C@@H](C)c3cn([C@H](CO)Cc4ccccc4)nn3)[C@@H]2O)c1 -0.0734, O=C1[C@H]2[C@H]3[C@H](O)[C@H](O)CC(=NOCc4ccccc4)[C@H]3CC[C@H]2C(=O)N1Cc1ccc2c(c1)OCO2 0.414, CC(C)CON=C1C[C@@H](O)[C@@H](O)[C@@H]2[C@@H]3C(=O)N(C4CCCCC4)C(=O)[C@@H]3CC[C@H]12 -0.671, CC(C)(C)N1C(=O)[C@H]2[C@H]3[C@H](O)[C@H](O)CC(=NO[C@@H]4O[C@H](CO)[C@@H](O)[C@H](O)[C@H]4O)[C@H]3CC[C@H]2C1=O 0.192
